Measured potencies and affinities stand elsewhere. Calls of active or inactive are those of the source. The rule behind the calls is not given here.
Assay: toxicity toward immortalized ovarian surface epithelium – cell-based, plate reader, dry powder samples, cytotoxicity control for PAX8 inhibitor project, dose response (AID 743045);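 note: more negative values mean more cell killing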
Settings: IOSE-T80 ovarian epithelial cells; series mostly up to 35 µM

Row | SMILES | outcome
1 | CN1c2ccc(-c3ccc(C#N)cc3)cc2[C@@H]2[C@@H](CCN2C(=O)NC2CCCCC2)[C@@H]1CO | inactive
2 | CN1c2ccc(C3=CCCCC3)cc2[C@H]2[C@H](CCN2C(=O)NC2CCCCC2)[C@@H]1CO | inactive
3 | C[C@@H]1CCCCO[C@@H](CN(C)Cc2ccc(Cl)c(Cl)c2)[C@H](C)CN([C@H](C)CO)C(=O)c2cc(NS(=O)(=O)c3ccc(F)cc3)ccc2O1 | inactive
4 | C[C@@H]1CN([C@@H](C)CO)C(=O)Cc2cc(NC(=O)Nc3ccc(C(F)(F)F)cc3)ccc2O[C@H]1CN(C)Cc1ccc(Oc2ccccc2)cc1 | inactive
5 | Cc1ccc(S(=O)(=O)Nc2ccc3c(c2)C(=O)N([C@@H](C)CO)C[C@H](C)[C@H](CN(C)Cc2ccc(C(F)(F)F)cc2)OCCCC[C@@H](C)O3)cc1 | inactive
6 | CCCC#Cc1ccc2c(c1)O[C@H](CN(C)Cc1ccccc1)[C@@H](C)CN([C@H](C)CO)S2(=O)=O | inactive
7 | Cc1ccc(S(=O)(=O)N(C)C[C@@H]2OCCCC[C@H](C)Oc3ccc(NS(=O)(=O)c4ccc(F)cc4)cc3C(=O)N([C@H](C)CO)C[C@H]2C)cc1 | inactive
8 | COc1ccc(S(=O)(=O)N(C)C[C@H]2Oc3ccc(NC(=O)Nc4ccc(C(F)(F)F)cc4)cc3CC(=O)N([C@H](C)CO)C[C@@H]2C)cc1 | inactive
9 | CNC[C@@H]1Oc2cc(C#CC3CCCCC3)ccc2S(=O)(=O)N([C@@H](C)CO)C[C@@H]1C | inactive
10 | C[C@@H]1CCCCO[C@H](CN(C)C(=O)Nc2ccc(C(F)(F)F)cc2)[C@H](C)CN([C@@H](C)CO)C(=O)c2cc(NS(=O)(=O)c3ccc(Cl)cc3)ccc2O1 | inactive
